HP1b binding inh: inhibitors of HP1-beta chromodomain binding to methylated histone tails. AlphaScreen HP1-beta / biotin-H3K9me3 peptide binding. P83916. Potency, µM (titrated, usually from 114 µM), without a hit: top-dose activity change, negative = inhibition, hits mostly inhibitors. actives 0.56% (n = 390,000); note: nearly all actives have a fitted effect of over 70% in size
Target sequence (P83916 whole entry, looked up): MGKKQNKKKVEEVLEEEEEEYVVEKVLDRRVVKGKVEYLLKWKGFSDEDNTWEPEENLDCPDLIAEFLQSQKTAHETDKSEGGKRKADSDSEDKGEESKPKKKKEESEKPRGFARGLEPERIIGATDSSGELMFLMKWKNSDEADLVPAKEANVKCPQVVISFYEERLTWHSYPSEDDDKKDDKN
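Compound inhibition of the preformed complex between 50 nM HP1-beta and 50 nM biotinylated H3K9me3 peptide was read by AlphaScreen. Buffer was PBS pH 7.4 with 0.01% Tween-20. Incubations ran 30 min at room temperature, with 10 ug/mL donor/acceptor beads.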
PLK1 PBD inh: inhibitors of human PLK1 polo-box domain binding | P53350 | Potency, µM, for the others: max response, negative = inhibition, actives largely listed as inhibitors | Plk1 PBD binding of FITC phosphopeptide, fluorescence polarization | actives 2.8% (n = 360,000); note: series mostly up to about 57 µM; % is set by controls: 0 for no effect and ±100 for the full control effect; nearly all actives have a fitted effect of over 65% in size
BAZ2B block: BAZ2B (human) inhibition | AlphaScreen BAZ2B-H3K14Ac peptide displacement | Potency, µM (top dose mostly 114 µM), for inactives: top-dose activity change, negative = inhibition, most hits filed as inhibitors | actives 4.4% (n = 360,000); note: % is set by controls: 0 for no effect and ±100 for the full control effect; nearly all actives have a fitted effect of over 60% in size
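BAZ2B (50 nM) with biotin-H3(5-23)K14Ac peptide (50 nM) in PBS pH 7.4, 0.01% Tween-20, preformed 30 min, then compound 30 min at room temperature; top concentration 110uM. AlphaScreen streptavidin donor/nickel chelate acceptor beads (10 ug/mL final), 20 min dark, signal read.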
G9a block: blocks human histone lysine methyltransferase G9a; Q96KQ7; G9a H3K9 monomethylation, AlphaScreen, 2 h; actives 8.8% (n = 350,000); Potency, µM (series often up to 102 µM), for the others: at the highest dose activity, negative = inhibition, usual class: inhibitors; note: % is set by controls: 0 for no effect and ±100 for the full control effect; nearly all actives have a fitted effect of over 75% in size
Target sequence (Q96KQ7 913-1193 limits assumed): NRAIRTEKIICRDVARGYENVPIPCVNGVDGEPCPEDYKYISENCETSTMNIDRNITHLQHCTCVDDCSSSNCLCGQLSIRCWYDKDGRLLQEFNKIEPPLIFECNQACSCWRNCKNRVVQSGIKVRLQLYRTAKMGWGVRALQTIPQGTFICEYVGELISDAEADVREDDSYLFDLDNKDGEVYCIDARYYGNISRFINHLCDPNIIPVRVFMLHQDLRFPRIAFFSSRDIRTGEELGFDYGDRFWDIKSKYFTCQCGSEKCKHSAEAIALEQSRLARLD
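Step 1: enzyme (final 20 nM) with compound, 15 min RT. Step 2: substrate peptide 500 nM and SAM 20 uM, 2 h RT. Step 3: anti-H3K9me1 antibody and AlphaScreen beads, 10 min, then plate read.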
JMJD2A Tudor inh: JMJD2A Tudor domain (human) inhibition. AlphaScreen JMJD2A-Tudor / H3K4me3 peptide binding. Potency, µM (titrated, usually from 114 µM), for the others: at the top dose activity change, negative = inhibition, usual class: inhibitors. actives 4.4% (n = 390,000). AID 504339; note: % is set by controls: 0 for no effect and ±100 for the full control effect; nearly all actives have a fitted effect of over 50% in size
VDR inh: vitamin D3 receptor (human) inhibition; VDR-SRC2-3 peptide fluorescence polarization, 2 h; Potency, µM, inactives show max response, negative = inhibition, hits mostly inhibitors; actives 0.93% (n = 400,000); AID 504847; note: % is set by controls: 0 for no effect and ±100 for the full control effect
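Fluorescence polarization assay measuring small-molecule disruption of VDR binding to the coregulator peptide SRC2-3. Compounds were pin-transferred (23 nl) into the reagent mix and incubated 2 h at room temperature before reading.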
Active calls of the source: *; ? = inconclusive; / = no result given; [ ] = another dose, or the depositor's remark. Compounds with a hit are over-represented: about 11% of the library has one in this group of screens. Calls come from the whole dose curve; as a rule, active = well fitted curve in the direction sought with a large enough effect; inconclusive = small, poorly fitted or top-dose-only effect, or another doubt; inactive = no such curve, though single readings can be large; an effect the other way counts as inactive or inconclusive. Potency is the fitted concentration of half-maximal effect.

SMILES	HP1b binding inh	PLK1 PBD inh	BAZ2B block	G9a block	JMJD2A Tudor inh	VDR inh
S=c1nc2c(n[nH]1)c1ccccc1n2CCc1ccccc1	16.0%	?	-27.4%	13.4%	-26.7%	79.4µM*
Cc1nc(NC(=O)c2ccccc2)sc1-c1csc(NCCc2ccccc2)n1	-18.1%	-28.5%	?	39.8µM*	?	18.8%
O=C(N/N=C/c1cc(Cl)cc([N+](=O)[O-])c1O)c1ccccc1NS(=O)(=O)c1cccs1	?	?	-36.5%	/	56.2µM*	-24.3%
Cc1ccc(C(=O)NCc2ccc3c(c2)OCO3)cc1C	24.4%	-17.2%	-30.8%	6.3%	-0.7%	-2.3%
Cc1cc(C)c(NC(=S)NCC2CCN(C(C)c3ccccc3)C2)c(C)c1 (configuration not stated)	-22.6%	2.67µM*	-11.5%	10µM*	?	44.7µM*
Fc1ccc(-c2nc3ccncc3[nH]2)cc1	25.0%	?	-2.4%	?	-13.0%[57.1 µM]	31.6%
COc1ccc(NC(=O)CSc2nc3c(c(=O)[nH]2)CCC3)cc1	27.2%	/	-9.7%	-7.2%[59 µM]	-7.0%	9.9%
CSCCC(NC(=O)c1cc(C)oc1C)C(=O)O (configuration not stated)	35.7%	0.3%	3.0%	31.6µM*	6.3%	-9.0%
CCCCC(=O)Nc1c(C(=O)N2CCN(c3ccccc3)CC2)oc2ccccc12	21.2%	/	-16.0%	-40.7%[59 µM]	-23.5%	13.5%
CCCCCN1C=CC=C/C1=C\C=C(C#N)C#N	-10.5%	?	?	?	-23.8%	13.6%
CN(C)C=C1C(=O)c2ccccc2C1=O	33.5%	0.0%	-2.2%	?	-6.6%	0.3%
COCCCNCCOCCOc1ccc(Cl)cc1C(C)(C)C	-33.6%	-2.1%	?	8.91µM*	20µM*	-6.8%
Cc1ccc(S(=O)(=O)CCC(=O)OCC(=O)c2cc(C)ccc2C)cc1	47.3%	1.4%	1.5%	23.8%[12.7 µM]	0.7%	-15.6%
c1ccc(C2[C@H]3CN(CC4CCCCC4)[C@H](c4ccccc4)C34CC2(c2cccnc2)C4)cc1 (some centres not stated)	31.7%	-8.7%	?	-49.6%[59 µM]	-33.6%	-4.8%
C=C(CO)C1Cc2cc(C(C)=O)ccc2O1 (configuration not stated)	-18.6%	-4.9%	79.4µM*	4.3%[12.7 µM]	?	-14.9%
Cc1cc(NC(=O)CSCC(=O)Nc2cccc(S(=O)(=O)N3CCCCCC3)c2)no1	-10.2%	-5.0%	?	-32.8%	-26.2%	-4.2%
Cn1cc(CN2CCN(c3ncccn3)CC2)c(-c2cccc(Cl)c2)n1	16.0%	0.1%	-4.7%	-35.6%	-3.6%	4.4%
CCN1CCCC1CNC(=S)Nc1ccc(C(C)=O)cc1 (configuration not stated)	15.7%	?	-26.9%	39.8µM*	-30.4%	-14.5%
O=C(NCCCn1ccnc1)c1nn2c(C(F)(F)F)cc(-c3ccc(Br)cc3)nc2c1Cl	?	-13.8%	50.1µM*	50.1µM*	44.7µM*	-3.3%
COCCC(=O)N1CCC(Oc2ccc(C(=O)N(C)C(C)c3ccon3)cc2)CC1 (configuration not stated)	-5.2%	26.7µM*	-2.9%	9.2%	?	-24.9%
CCN(CC)S(=O)(=O)c1ccc(NC(=O)CCNC(=O)c2ccco2)cc1	27.0%	1.5%	4.8%	?	-7.6%	10.7%
NC(=O)[C@@H]1[C@@H]2C(=O)N(c3ccc(F)cc3)C(=O)[C@@H]2[C@H]2C=Cc3ccccc3N21	?	?	-36.4%	8.91µM*	-33.7%	-8.5%
O=C1/C(=C/c2cccs2)NC(=S)N1C1CC1	14.2%	-22.9%	-33.2%	39.8µM*	39.8µM*	-17.9%
O=[N+]([O-])/C(C(Cl)=C(Cl)Cl)=C(\Nc1ccc(F)cc1)n1cncn1	/	/	28.2µM*	8.91µM*	/	/
NC(=O)C1c2ccccc2CCc2ccccc21	/	/	/	1.2%[12.7 µM]	/	-1.0%
SMILES	HP1b binding inh	PLK1 PBD inh	BAZ2B block	G9a block	JMJD2A Tudor inh	VDR inh
CC(C)C1CC(CCNCc2ccc(N(C)C)cc2)(c2ccccc2)CCO1 (configuration not stated)	?	-9.6%	25.1µM*	35.5µM*	31.6µM*	-4.5%
COCCCNC(=O)C1CCN(C(=O)c2cc3sccc3n2Cc2ccc(F)cc2)CC1	21.0%	-2.7%	1.9%	3.7%	-12.5%	-6.2%
CCOC(=O)[C@]12CCCC=C1N(Cc1ccc(Cl)cc1Cl)C(=O)[C@H](CC(=O)NCC13CC4CC(CC(C4)C1)C3)C2	/	-16.0%	/	/	/	/
C#CCOCCOCCOCCNc1nc(N2CCN(C(=O)[C@H]([C@@H](C)CC)n3cc(CCCN=C(N)N)nn3)CC2)nc(N2CCN(C(=O)[C@H]([C@@H](C)CC)n3cc(CCCN=C(N)N)nn3)CC2)n1	/	/	?	20µM*	/	/
COc1cc(C(=O)NNC(=O)c2cc(C)[nH]n2)cc(OC)c1OC	-25.5%	-20.8%	-35.7%	12.6µM*	?	-5.3%
COC(=O)CCC(=O)OC1(C)C(=O)C2=CN(CCCOC(C)C)C(c3ccc(OC)cc3)=CC2=C(Br)C1=O (configuration not stated)	-2.8%	?	?	19.3%[12.7 µM]	?	?
COc1ccc(CCNC(=O)CSc2ccc(NC(C)=O)cc2)cc1OC	12.7%	13.4µM*	-0.2%	3.9%	-17.2%	-4.3%
CC1(C)CC(N=C2C([N+](=O)[O-])=CC=C3C2=NC2(CCCCC2)N3O)CC(C)(C)N1	-10.2%	0.5%	-34.7%	/	-12.5%	-2.5%
CN1C(=O)C(CC(=O)Nc2ccc(Cl)cc2)N(Cc2ccco2)C1=S (configuration not stated)	12.6%	-17.8%	?	44.7µM*	-31.8%	5.3%
COc1ccc(-c2nc3ccccc3c(=O)n2Cc2ccco2)cc1COc1ccc(NC(C)=O)cc1	/	/	/	/	-21.1%	/
O=C(Nc1ccccc1N1CCCC1)C1CCCO1 (configuration not stated)	27.3%	-10.6%	-27.5%	28.2µM*	-13.1%	-0.7%
O=S(=O)(O)c1cccc2cccc(Nc3ccccc3)c12	15.9%	15µM*	/	/	50.1µM*	?
COc1ccc(/C=N/NC(=O)c2ccc(O)cc2O)cc1CSc1ccccn1	?	-24.0%	56.2µM*	50.1µM*	?	-5.6%
O=C(Nc1ccc(F)cc1F)c1cc(-c2ccco2)nc2ccccc12	17.3%	?	4.5%	44.7µM*	-11.7%	?
Brc1ccccc1C1CC(c2ccccc2)=Nc2ccccc2N1 (configuration not stated)	-24.3%	6.4%	?	?	39.8µM*	-2.3%
COC(=O)N/N=C/c1ccc(-c2ccc(Cl)cc2Cl)o1	21.5%	-1.7%	-8.1%	14.5%[12.7 µM]	-18.2%	3.3%
